{"source": "PubChem BioAssay (NCI)", "note": "About 83,000 compounds went through this panel and 20% of them were active in at least one assay; those are over-represented in the sample as a whole.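 For each line, cells grew in 96-well plates with the test compound present at a single concentration for 48 hours.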 The source made the active and inactive calls. How the source made its calls: active means growth percent below 10; inactive means the rest."}
{"system": "MDA-MB-468 breast", "assay": "NCI-60 one-dose screen, 48 h (100 = growth as untreated, 0 = no growth, -100 = all killed)", "conditions": "10 µM unless noted"}
{"smiles": "O=C1/C(=C/c2cccc3cnccc23)Cc2cc(F)ccc21", "growth": "65.2% (inactive)"}
{"smiles": "CCN(CC)c1ccc2cc(NC(=O)OCCNC(=O)CCNC(=O)[C@H](CC(C)C)NC(=O)C(C)(C)NC(=O)C(C)(C)NC(=O)[C@H](CC(C)C)NC(=O)CCNC(=O)C(C)(C)NC(=O)[C@H](CC(C)C)NC(=O)CCNC(=O)[C@@](C)(CC)NC(=O)[C@H](C)NC(=O)CCNC(=O)C(C)(C)NC(=O)[C@H](C)NC(=O)[C@@H]3CCCN3C(=O)[C@@](C)(CC)NC(=O)[C@H](Cc3ccccc3)NC(=O)C3CCCN3C(=O)C(C)(C)NC(=O)C3CCCN3C(=O)C(C)(C)NC(C)=O)c(=O)oc2c1", "note": "(stereo not given in full)", "growth": "-83% (active)"}
{"smiles": "COc1cc(CCC[P+](c2ccccc2)(c2ccccc2)c2ccccc2)cc2c1OCO2", "growth": "-22.7% (active)"}
{"smiles": "COc1cccc2cc(-c3cc4ccccc4[nH]3)/c(=N/C(=S)Nc3ccc(C)cc3)oc12", "growth": "81.6% (inactive)"}
{"smiles": "C/C(=N\\NC(=O)CSc1nc2ccccc2c(=O)n1CCc1ccc(S(N)(=O)=O)cc1)c1ccccn1", "growth": "25.3% (inactive)"}
{"smiles": "Nc1ccn(C2CC(O)C(CO)O2)c(=O)n1", "note": "(stereo not given)", "growth": "103% (inactive)"}
{"smiles": "CN(c1ccccc1)c1ccc2c(c1)OCCC21CC1Nc1cnccc1C(=O)O", "note": "(stereo not given)", "growth": "72.3% (inactive)"}
{"smiles": "C=C(C)[C@@H]1CCC=C2CC[C@]3(C)[C@H](CC[C@@H]4[C@@]5(C)CCCNC(C)(C)[C@@H]5CC[C@]43C)[C@H]21", "growth": "-31.5% (active)"}
{"smiles": "COc1ccc(-c2csc(NC(=O)CSc3nc(C)cc(=O)[nH]3)n2)cc1", "growth": "118% (inactive)"}
{"smiles": "O=S(=O)(O)c1ccc(N=Nc2ccc(N=Nc3cccc4ccccc34)c(S(=O)(=O)O)c2)cc1", "growth": "89.8% (inactive)"}
{"smiles": "O=C(/C=C\\c1ccccc1)N1c2ccccc2CC1c1c[nH]c2ccccc12", "note": "(stereo not given)", "growth": "80.6% (inactive)"}
{"smiles": "Cc1ccc(C(=O)/C(=C/c2ccc([N+](=O)[O-])cc2)SCc2ccc(Cl)cc2)cc1", "growth": "72.9% (inactive)"}
{"smiles": "CC[C@]12CN3CCc4c([nH]c5ccccc45)[C@@](C(=O)OC)(c4cc5c(cc4OC)N(C)[C@H]4[C@@](O)(C(=O)OC)[C@H](OC(C)=O)[C@]6(CC)C=CCN7CC[C@]54[C@@H]76)CC(C3)[C@H]1O2", "note": "(stereo not given in full)", "growth": "-12.7% (active)"}
{"smiles": "CS(=O)(=O)N1CCN(Cc2cc3nc(-c4cccc5[nH]ncc45)nc(N4CCOCC4)c3s2)CC1", "note": "(tested in a mixture with another compound)", "growth": "-47.9% (active)"}
{"smiles": "COc1ccc(N2CCC(=O)NC2=S)cc1", "growth": "100% (inactive)"}
{"smiles": "COCCn1c(Nc2ccc(C(=O)NO)cc2)nc2ccccc21", "growth": "63.7% (inactive)"}
{"smiles": "Cc1ccc(C)c2c1CCC2=O", "growth": "63.4% (inactive)"}
{"smiles": "O=C(N/N=C/c1ccccc1O)c1ccncc1", "growth": "61% (inactive)"}
{"smiles": "Cc1[nH]c(/C=C2\\C(=O)Nc3ccc(F)cc32)c(C)c1C(=O)NC[C@H](O)CN1CCOCC1", "growth": "114% (inactive)"}
{"smiles": "O=C1C(=O)N(CCCCn2cc(-c3ccccc3)nn2)c2ccccc21", "growth": "125% (inactive)"}
{"smiles": "O=[N+]([O-])c1cc(S(=O)(=O)c2ccc(F)c([N+](=O)[O-])c2)ccc1F", "growth": "88.4% (inactive)"}
{"smiles": "CS(=O)(=O)Nc1ccc(OCc2nnc(-c3ccc(Cl)cc3)o2)c(F)c1", "growth": "86.8% (inactive)"}
{"smiles": "CCn1cc(CNc2ccc(C(=O)Nc3cc4cc(OC)c(OC)cc4c(C)n3)cc2)c(C)n1", "growth": "23.2% (inactive)"}
{"smiles": "CN(C)c1ccc2nc3ccc(=N)cc-3sc2c1", "growth": "38.6% (inactive)"}
{"smiles": "CC#Cc1nc2ccccc2c(=O)[nH]1", "growth": "14.8% (inactive)"}
{"smiles": "COc1cc(/C=C/c2cc(/C=C/c3ccc(O)c(OC)c3)n(C(=O)c3ccc(Cl)cc3)n2)ccc1O", "growth": "1.45% (active)"}
{"smiles": "CCOC(=O)c1sc(Nc2ncccn2)nc1-c1ccccn1", "growth": "10.4% (inactive)"}
{"smiles": "CC/C(=C\\c1ccc(N(C)C)cc1)c1nc2ccccc2c(=O)[nH]1", "growth": "91.4% (inactive)"}
{"smiles": "Cc1ccc(S(=O)(=O)CCCl)cc1", "growth": "118% (inactive)"}
{"smiles": "CCCCN[C@H]1CC[C@@]2(C)[C@@H](CC[C@@]3(C)[C@H]2[C@H](O)C[C@H]2/C(=C(\\CCC=C(C)C)C(=O)OC)[C@@H](OC(C)=O)C[C@@]23C)[C@@H]1C", "growth": "88.9% (inactive)"}
{"smiles": "Fc1ccc(NCCS)cc1", "growth": "106% (inactive)"}
{"smiles": "O=c1c2cccc3c(N4CCCC4)ccc(c32)c2nc3ccccc3n12", "growth": "80.3% (inactive)"}
{"smiles": "C=C1C(=O)O[C@H]2[C@H]1CC/C(COC(=O)NCc1ccccc1OC)=C\\CC[C@@]1(C)O[C@@H]21", "growth": "42.2% (inactive)"}
{"smiles": "O=C1NN(C(=O)c2ccccc2)C(c2ccc(Cl)c(Cl)c2)=C/C1=C\\c1ccc([N+](=O)[O-])cc1", "growth": "84.2% (inactive)"}
{"smiles": "Cc1ccc2c(n1)C(=O)C(Br)=C(C1CCCC1)C2=O", "growth": "95.2% (inactive)"}
{"smiles": "O=C1[C@H]2Cc3c([nH]c4ccccc34)[C@@H](c3c(Cl)cccc3Cl)N2C(=O)CN1C1CCN(CC2CCCCC2)CC1", "growth": "80.5% (inactive)"}
{"smiles": "FC(F)(F)c1cccc(-c2cn3c(ccc4ccccc43)n2)c1", "growth": "104% (inactive)"}
{"smiles": "Cc1c2c(cc[n+]1Cc1ccccc1)c1ccc(OCC3CCCCC3)cc1n2CC1CCCCC1", "growth": "-86.6% (active)"}
{"smiles": "CN(C)[C@@H]1C(=O)C(C(=O)NCc2nc3[nH]cnc(=S)c3[nH]2)=C(O)[C@@]2(O)C(=O)C3=C(O)c4c(O)cccc4[C@@](C)(O)[C@H]3C[C@@H]12", "growth": "81.2% (inactive)"}
{"smiles": "COc1ccc(-c2c(N)n[nH]c2-c2ccc(Cl)cc2O)cc1OC", "growth": "84.1% (inactive)"}
